PMC5540273 (PLoS ONE, 2017)
“And” between values parts separate entries of the source, which are not always exact repeats. Identical values can stand only once. Like-named read-outs stand apart in the source and are kept apart here.

Tests used:
PIP5K2C = tested on: T1, PIP5K2C; settings: concentration: 1 μM, replicates: in singlicate, n = 1
T1 construct: gene PIP4K2C

PKAC-alpha = tested on: T2, PKAC-alpha; settings: concentration: 1 μM, replicates: in singlicate, n = 1
T2 construct: gene PRKACA

PKAC-beta = tested on: T3, PKAC-beta; settings: concentration: 1 μM, replicates: in singlicate, n = 1
T3 construct: gene PRKACB

PKMYT1 = settings: concentration: 1 μM, replicates: in singlicate; n = 1
PKN1 = settings: concentration: 1 μM, replicates: in singlicate, n = 1
PKN2 = settings: concentration: 1 μM, replicates: in singlicate, n = 1
PLK1 = settings: concentration: 1 μM, replicates: in singlicate, n = 1
PLK2 = settings: concentration: 1 μM, replicates: in singlicate, n = 1
PLK3 = settings: concentration: 1 μM, replicates: in singlicate, n = 1
PLK4 = settings: concentration: 1 μM, replicates: in singlicate, n = 1
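Note: KINOMEscan kinase panel screen.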

SMILES | %Inh (PIP5K2C) [%] | %Inh (PKAC-alpha) [%] | %Inh (PKAC-beta) [%] | %Inh (PKMYT1) [%] | %Inh (PKN1) [%] | %Inh (PKN2) [%] | %Inh (PLK1) [%] | %Inh (PLK2) [%] | %Inh (PLK3) [%] | %Inh (PLK4) [%] | %Inh (PIP5K2C; 1 µM) | %Inh (PKAC-alpha; 1 µM) | %Inh (PKAC-beta; 1 µM) | %Inh (PKN1; 1 µM) | %Inh (PKN2; 1 µM) | %Inh (PLK1; 1 µM) | %Inh (PLK2; 1 µM) | %Inh (PLK3; 1 µM) | %Inh (PLK4; 1 µM)
CNc1nccc(-c2c(-c3ccc(F)cc3)ncn2CCCN2CCOCC2)n1 [SB-222516] | 0 | 1 | 19 | 0 | 0 | 36 | 41 | 14 | 0 | 0 | – | – | – | – | – | – | – | – | –
CCc1nc(-c2cccc(C)c2)c(-c2ccnc(NC(=O)c3ccccc3)c2)s1 | 99.1 | 0 | 0 | 0 | 13 | 0 | 0 | 5 | 9 | 17 | – | – | – | – | – | – | – | – | –
Cl.c1ccc(Cn2ccc3cc(Nc4ncnc5ccccc45)ccc32)cc1 [GW275568] | 25 | 18 | 0 | 0 | 26 | 0 | 4 | 0 | 0 | 5 | – | – | – | – | – | – | – | – | –
Nc1nc(-c2ccccn2)c(-c2ccnc3ccccc23)s1 [GW548057] | 57 | 0 | 4 | 0 | 0 | 9 | 0 | 0 | 0 | 14 | – | – | – | – | – | – | – | – | –
Nc1nc(-c2ccc3c(N)n[nH]c3c2)cc(N2CCC[C@@H](C(=O)Nc3ccccc3)C2)n1.O=C(O)C(F)(F)F.O=C(O)C(F)(F)F [GSK2288359] | 31 | 14 | 22 | 0 | 17 | 0 | 3 | 0 | 3 | 16 | – | – | – | – | – | – | – | – | –
O=C(Nc1ccccc1F)NC1CCN(c2ccnc(Nc3ccc(F)cc3)n2)C1 (stereo not drawn) [GSK1379722] | 18 | 0 | 0 | 4 | 0 | 0 | 0 | 0 | 0 | 0 | – | – | – | – | – | – | – | – | –
COc1ccc(NC(=O)Nc2ccc(C)c(-c3ccc(C(=O)Nc4ccncc4)cc3)c2)cc1 [GSK1398475] | 0 | 8 | 0 | 0 | 0 | 0 | 0 | 0 | 0 | 0 | – | – | – | – | – | – | – | – | –
Cl.Cn1ccc(-c2cccc(Nc3ccnc4cc(-c5nccs5)ccc34)c2)n1 [GW525701] | 50 | 0 | 0 | 0 | 0 | 0 | 0 | 0 | 0 | 5 | – | – | – | – | – | – | – | – | –
CN1CCC(n2cnc(-c3ccc(F)cc3)c2-c2ccnc(NC3CCNCC3)n2)CC1 [SB-229482] | 95.2 | 0 | 13 | 0 | 0 | 25 | 11 | 0 | 0 | 20 | – | – | – | – | – | – | – | – | –
FC(F)(F)c1ccc(-c2nn3ncccc3c2-c2ccnc(Nc3cccc(C(F)(F)F)c3)n2)cc1 [GW828205] | 3 | 0 | 24 | 15 | 0 | 0 | 0 | 0 | 18 | 0 | – | – | – | – | – | – | – | – | –
COC(=O)c1c(-c2ccccc2)c2cc(Cl)ccc2c(=O)n1Cc1ccc(S(C)(=O)=O)cc1 | 0 | 5 | 0 | 1 | 0 | 0 | 0 | 6 | 9 | 26 | – | – | – | – | – | – | – | – | –
CS(=O)(=O)CCNCc1ccc(-c2ccc3ncnc(Nc4ccc(OCc5ccccc5)c(Cl)c4)c3c2)o1.Cl [GW574783] | 29 | 4 | 16 | 0 | 12 | 8 | 6 | 0 | 0 | 0 | – | – | – | – | – | – | – | – | –
Cl.Fc1ccccc1COc1ccc(Nc2ncnc3ccc(-c4nnc(C(F)(F)F)o4)cc23)cc1Cl [GW424170] | 7 | 0 | 0 | 0 | 0 | 0 | 0 | 0 | 0 | 0 | – | – | – | – | – | – | – | – | –
COc1ccc(Nc2nccc(N3CCC(NC(=O)c4cccc(NC(C)=O)c4)C3)n2)cc1 (stereo not drawn) [GSK1379732] | 57 | 0 | 12 | 3 | 0 | 0 | 15 | 6 | 0 | 0 | – | – | – | – | – | – | – | – | –
Cl.c1ccc(Cn2ncc3cc(Nc4ncnc5ccccc45)ccc32)cc1 [GW273749] | 0 | 0 | 0 | 0 | 13 | 0 | 2 | 0 | 2 | 0 | – | – | – | – | – | – | – | – | –
COc1cc2c(Nc3cccc(NC(=O)c4ccccc4)c3)ncnc2cc1OCCCN1CCOCC1 [GSK223810] | 0 | 100 | 0 | 7 | 8 | 0 | 0 | 3 | 0 | 17 | – | – | – | – | – | – | – | – | –
FC(F)(F)c1cc(Nc2nccc(-c3c(-c4ccc(Cl)cc4)nn4ncccc34)n2)ccc1Cl [GW829351] | 0 | 0 | 0 | 0 | 0 | 0 | 0 | 0 | 3 | 7 | – | – | – | – | – | – | – | – | –

SMILES | %Inh (PIP5K2C) [%] | %Inh (PKAC-alpha) [%] | %Inh (PKAC-beta) [%] | %Inh (PKMYT1) [%] | %Inh (PKN1) [%] | %Inh (PKN2) [%] | %Inh (PLK1) [%] | %Inh (PLK2) [%] | %Inh (PLK3) [%] | %Inh (PLK4) [%] | %Inh (PIP5K2C; 1 µM) | %Inh (PKAC-alpha; 1 µM) | %Inh (PKAC-beta; 1 µM) | %Inh (PKN1; 1 µM) | %Inh (PKN2; 1 µM) | %Inh (PLK1; 1 µM) | %Inh (PLK2; 1 µM) | %Inh (PLK3; 1 µM) | %Inh (PLK4; 1 µM)
Cn1ccc2ncnc(Nc3ccc(Oc4cccc(Cl)c4)c(Cl)c3)c21 | 22 | 4 | 0 | 0 | 0 | 0 | 0 | 30 | 24 | 26 | – | – | – | – | – | – | – | – | –
CC(C)(C)c1ccc(-n2cnc3c(N)ncnc32)cc1 [SKF-97263] | 27 | 4 | 2 | 3 | 39 | 11 | 7 | 0 | 0 | 0 | – | – | – | – | – | – | – | – | –
Fc1ccc(Nc2nccc(-c3c(-c4ccc(Cl)cc4)nn4ncccc34)n2)cc1F [GW829058] | 20 | 15 | 24 | 4 | 4 | 13 | 32 | 36 | 20 | 29 | – | – | – | – | – | – | – | – | –
OCCOCCn1ccc2ncnc(Nc3ccc(Oc4cccc(Cl)c4)c(Cl)c3)c21 | 30 | 0 | 0 | 0 | 13 | 0 | 0 | 0 | 0 | 0 | – | – | – | – | – | – | – | – | –
Cl.Cl.c1ccc(-c2cc3ccncc3cc2OC2CCNCC2)cc1 [GSK1122999] | 6 | 0 | 9 | 14 | 0 | 19 | 5 | 0 | 0 | 9 | – | – | – | – | – | – | – | – | –
COc1ccc(-c2nc3n(c2-c2ccncc2)CCC3)cc1 [SKF-104493] | – | – | – | 0 | – | – | – | – | – | – | 0% and 9% | 5% and 0% | 7% and 0% | 7% and 0% | 23% and 0% | 22% and 0% | 11% and 0% | 1% and 0% | 0% and 15%
Fc1ccc(-c2ncn(CCCNCc3ccccc3)c2-c2ccncc2)cc1 | 3 | 26 | 6 | 27 | 23 | 1 | 0 | 5 | 13 | 32 | – | – | – | – | – | – | – | – | –
O=C(Nc1n[nH]c2nc(-c3ccco3)c(Br)cc12)c1ccc(CN2CCCC2)cc1.O=C(O)[C@H](O)[C@@H](O)C(=O)O [SB-742352] | 0 | 0 | 0 | 0 | 0 | 21 | 0 | 0 | 0 | 3 | – | – | – | – | – | – | – | – | –
Fc1cccc(COc2ccc(Nc3ncnc4sc(-c5ccc[nH]5)cc34)cc2Cl)c1 [GW707818] | 25 | 0 | 0 | 0 | 32 | 1 | 0 | 7 | 19 | 0 | – | – | – | – | – | – | – | – | –
COc1ccc(NC(=O)c2ccc(-c3cc(-c4nnc(C)o4)ccc3C)cc2)cc1 [GW595885] | 4 | 0 | 13 | 0 | 0 | 0 | 0 | 0 | 0 | 0 | – | – | – | – | – | – | – | – | –
COc1cc2ncnc(Nc3ccc(OCc4ccccc4Br)c(Cl)c3)c2cc1OC.Cl [GI261590] | 41 | 0 | 0 | 3 | 100 | 0 | 3 | 0 | 0 | 0 | – | – | – | – | – | – | – | – | –
Fc1cccc(COc2ccc(Nc3ncnc4nn5ccccc5c34)cc2Cl)c1 [GW689066] | 32 | 0 | 8 | 0 | 0 | 0 | 0 | 0 | 0 | 0 | – | – | – | – | – | – | – | – | –
COc1ccc(Nc2nccc(N3CCC(NC(=O)Nc4ccc5c(c4)OCO5)C3)n2)cc1 (stereo not drawn) [GSK1379745] | 44 | 5 | 5 | 0 | 38 | 0 | 8 | 0 | 0 | 0 | – | – | – | – | – | – | – | – | –
CCn1c(-c2ccncc2)nc2cnccc21 [SB-735216] | 0 | 0 | 3 | 6 | 2 | 20 | 28 | 37 | 16 | 0 | – | – | – | – | – | – | – | – | –
Clc1cc(Nc2ncnc3cc[nH]c23)ccc1OCc1ccccn1 | 8 | 23 | 0 | 0 | 23 | 0 | 2 | 23 | 25 | 34 | – | – | – | – | – | – | – | – | –
Cn1ccc2ncnc(Oc3ccc(NC(=O)Nc4cccnc4)c(Cl)c3)c21 | 0 | 7 | 0 | 0 | 0 | 0 | 0 | 5 | 11 | 11 | – | – | – | – | – | – | – | – | –
